AMA1-RON2 inh – qHTS for Inhibitors of AMA1-RON; Towards Development of Antimalarial Drug Lead: Primary Screen. 360,000 compounds, 0.2% hits. AlphaScreen AMA1-biotinylated RON2 peptide binding. Plasmodium falciparum AMA1 (3D7) - RON2 peptide interaction. Potency, µM (highest dose often 58.2 µM), most hits filed as inhibitors. AID 720542, 2013; note: nearly all actives have a fitted effect of over 45% in size
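AMA1 (3D7) with his tag at 25 nM final met compounds first, then biotinylated RON2 peptide at 25 nM; detection used donor plus acceptor beads, 10 µg/mL apiece, read by AlphaScreen after 30 min at room temperature.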
HCV inh – qHTS Assay for Inhibitors of Hepatitis C Virus (HCV); Huh7.5.1 HCVcc-Cre infection, luciferase reporter, 44 h; Potency, µM (highest dose often 41.8 µM), most hits filed as inhibitors; 340,000 compounds, 3.4% hits; AID 651820, 2012
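1,000 cells/well; 4 h culture; + compound; + HCVcc-Cre (~0.5 moi); 44 h; luciferase substrate, RT 15 min; read 15 sec.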
Pf growth 96h – Primary qHTS for delayed death inhibitors of the malarial parasite plastid, 96 hour incubation | P. falciparum luciferase reporter growth, 96 h | Potency, µM (highest dose often 28.7 µM), hits mostly inhibitors | 320,000 compounds, 6.9% hits | AID 504834, 2011
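P. falciparum expressing integrated firefly luciferase, in erythrocytes at 2% hematocrit, 0.05% parasitemia, incubated with compounds 96 h at 37 C, 5% CO2. Growth inhibition read as loss of luminescence; two-generation exposure targets delayed-death apicoplast inhibitors.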
Pf growth 48h – Primary qHTS for delayed death inhibitors of the malarial parasite plastid, 48 hour incubation | P. falciparum luciferase growth in erythrocytes, 48 h | Potency, µM (series often up to 28.7 µM), most hits filed as inhibitors | 310,000 compounds, 5.9% hits
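Parasite viability was followed by luminescence of a genomically integrated firefly luciferase. Cultures held 0.1% parasitemia at 2% hematocrit (final), incubated under 5% CO2 at 37 C.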
AmpC detergent – qHTS Inhibitors of AmpC Beta-Lactamase (assay with detergent); P00811; AmpC hydrolysis of nitrocefin, absorbance 480 nm, 0.01% Triton; Potency, µM (highest dose often 114 µM), hits mostly inhibitors; 370,000 compounds, 0.041% hits; note: nearly all actives have a fitted effect of over 25% in size
Target sequence (P00811 whole entry, looked up): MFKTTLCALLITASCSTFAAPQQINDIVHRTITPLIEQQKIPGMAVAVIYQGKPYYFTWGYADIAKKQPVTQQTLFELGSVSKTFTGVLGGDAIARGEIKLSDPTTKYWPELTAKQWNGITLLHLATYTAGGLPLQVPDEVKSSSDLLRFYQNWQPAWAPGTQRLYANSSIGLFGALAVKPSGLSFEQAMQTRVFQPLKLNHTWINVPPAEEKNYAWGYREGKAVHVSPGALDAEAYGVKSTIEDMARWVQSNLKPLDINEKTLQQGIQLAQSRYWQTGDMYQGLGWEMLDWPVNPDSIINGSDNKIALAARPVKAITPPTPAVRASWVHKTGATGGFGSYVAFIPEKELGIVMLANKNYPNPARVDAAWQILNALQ
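20 mM phosphate pH 7.0 + 0.01% (detergent screen) or 0.0001% Triton X-100; 5.3 nM AmpC reagent; cpd preinc 15 min RT; nitrocefin (800 uM stock) to start; A480 q20 s × 4 min; Activity was normalised to no-enzyme and no-compound control wells.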
AmpC inh no detg – qHTS Inhibitors of AmpC Beta-Lactamase (assay without detergent). AID 485341, 2010. Potency, µM (doses to about 57.1 µM), most hits filed as inhibitors. P00811. 330,000 compounds, 0.52% hits. AmpC nitrocefin hydrolysis, absorbance 480 nm, 0.0001% Triton; note: nearly all actives have a fitted effect of over 20% in size
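AmpC (5.3 nM in the dispensed reagent) in 20 mM phosphate pH 7.0 with 0.01% (detergent screen) or 0.0001% Triton X-100 was preincubated with compounds for 15 min at room temperature. Nitrocefin was then added from an 800 uM solution, and hydrolysis was followed at 480 nm.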
A number is an active result; i = inactive; ? = inconclusive; nt = not tested or not shown; [ ] = dose if it differs, or a comment. Shown are actives, neighbours in structure and some others; about 11% of the full set was active somewhere. Calls come from the whole dose curve; as a rule, active = well fitted curve in the direction sought with a large enough effect; inconclusive = small, poorly fitted or top-dose-only effect, or another doubt; inactive = no such curve, though single readings can be large; an effect the other way counts as inactive or inconclusive.

SMILES | AMA1-RON2 inh | HCV inh | Pf growth 96h | Pf growth 48h | AmpC detergent | AmpC inh no detg
Cc1cccc(CSc2nnc3[nH]c(=O)cc(-c4ccccc4)n23)c1 | nt | nt | nt | nt | i | nt
OCCN(Cc1ccccc1)Cc1ccccc1O | i | i | ? | 4.1µM | ? | i
COc1ccc(-n2c(CCc3ccccc3)nnc2SCC(=O)c2ccc(Cl)cc2)cc1 | i | ? | ? | 13.1µM | ? | i
Cn1c(O)c(N=NC(=O)c2cccc(S(=O)(=O)N3CCCCC3)c2)c2ccccc21 | i | ? | 7.38µM | 10.4µM | i | i
Cc1ccc(CNc2ncnc3cc(Cl)ccc23)o1 | i | 11µM | ? | nt | i | i
CCOC(=O)c1c(S(=O)(=O)N2CCCCC2C)c(C)n(C)c1C (stereo unspecified) | i | i | 1.7µM | i | i | i
O=C(COc1ccc(S(=O)(=O)N2CCOCC2)cc1Cl)NC1CC1 | i | i | i | i | i | i
Cc1ccccc1C(=O)NC1(C(F)(F)F)N=C(c2ccccc2)N(Cc2ccccc2)C1=O (stereo unspecified) | nt | nt | nt | nt | i | nt
CCOC(=O)[C@H]1[C@H]2COc3ccc(Cl)cc3[C@@H]2N2C(=O)c3cc(Br)ccc3NC(=O)[C@@]12C | i | ? | ? | ? | i | i
CCN(CC)CCn1c2ccccc2c2cnc(N=CN(C)C)c(C#N)c21 | i | ? | ? | ? | i | i
Cc1nc(Nc2ncc(C(=O)Nc3c(C)cccc3Cl)s2)cc(N2CCN(CCO)CC2)n1 | nt | nt | 7.6µM | 9.5µM | nt | nt
Cc1csc(=Nc2cccnc2)n1Cc1ccco1 | i | 0.562µM | ? | i | i | i
Cc1cccc(NC(=S)Nc2ccc(Oc3ccccc3)cc2)n1 | i | ? | 9.3µM | i | ? | i
O=C(Nc1ccc2oc(-c3cccnc3)nc2c1)c1ccc([N+](=O)[O-])o1 | i | 2.5µM | ? | ? | i | i
CCN1CCN(Cc2ccc(NC(=O)c3cc(NC(=O)N4CCNC4=O)cc(OC)c3)cc2C(F)(F)F)CC1 | i | ? | 4.15µM | 5.22µM | i | i
COc1ccc(N2CCN(S(=O)(=O)c3ccc4c(c3)C(C(C)C)C(=O)N4)CC2)cc1 (stereo unspecified) | nt | nt | nt | nt | i | nt
Cc1c(Cl)cccc1NC(=S)NCCc1ccc(S(N)(=O)=O)cc1 | i | i | 10µM | i | i | i
O=C(c1ccccc1)c1sc(N2CCOCC2)nc1-c1ccccc1 | i | i | ? | ? | i | i
NC1=NC(=O)C(=Cc2ccccc2)S1 | i | i | nt | nt | nt | nt
O=C(Nc1ccc2oc(-c3cccnc3)nc2c1)c1ccco1 | i | i | i | i | i | i
Cc1ccc(C(=O)c2oc3ccccc3c2NC(=O)c2cc(=O)c3cc(C)ccc3o2)cc1 | nt | nt | nt | nt | i | nt
Cc1cc2n(n1)C(c1cccs1)Nc1ccccc1-2 (stereo unspecified) | i | 2.8µM | nt | i | i | i
COc1ccc(C2=NS(=O)(=O)N(C)C(C(=O)N3CCc4ccccc4C3)=C2)cc1OC | i | 10µM | i | ? | ? | i
C/C(CC(=O)Nc1ccc(Cl)c(C(F)(F)F)c1)=N\NC(=O)c1cccc(O)c1 | i | i | i | 12µM | i | i
CN(Cc1ccccc1)C(=O)C1CCN(S(=O)(=O)c2ccc3c(c2)oc(=O)n3C)CC1 | nt | nt | nt | nt | i | nt
SMILES | AMA1-RON2 inh | HCV inh | Pf growth 96h | Pf growth 48h | AmpC detergent | AmpC inh no detg
O=C1C=C(Nc2ccccc2)C(=O)c2ccccc21 | ? | i | 2.3µM | ? | ? | i
Cc1cc2ccccc2n1-c1ccc(C(=O)N2CCC(C(=O)NCc3ccc(F)cc3)CC2)s1 | nt | nt | nt | nt | i | nt
O=C(CN1C(=O)/C(=C\c2cccc(Br)c2)Oc2ccccc21)NCC1CCCO1 (stereo unspecified) | i | i | 13µM | ? | i | i
COc1ccc(OC)c(NC(=O)CSc2nnc(Cc3cccn3C)n2-c2ccc(F)cc2)c1 | i | ? | i | 13.1µM | ? | i
CCCCNC(=O)C1=CC(c2ccc3c(c2)OCO3)=NS(=O)(=O)N1C | nt | nt | nt | nt | i | nt
Fc1ccc(CN2CCN(c3ncnc4scc(-c5ccc(F)cc5)c34)CC2)cc1 | i | i | ? | nt | i | i
Cc1cc(O)c(CN2CCN(c3ccccc3)CC2)cc1C | i | i | nt | 1.5µM | i | i
CC(=O)c1ccc(NC(=O)c2ccc(-c3ccc(Cl)cc3)o2)cc1 | nt | nt | nt | nt | i | nt
O=c1cc(N2CCc3ccccc3C2)[nH]c(=O)n1-c1ccccc1Cl | i | i | i | i | i | 10µM
COc1ccccc1NC(=O)c1oc2ccccc2c1NC(=O)c1ccccc1C(F)(F)F | nt | nt | nt | nt | i | nt
CN1C(=O)NC(NC(=O)c2cccs2)(C(F)(F)F)C1=O (stereo unspecified) | i | i | i | i | i | i
O=C(c1ccc(CS(=O)c2cccc(Cl)c2)o1)N1CCOCC1 (stereo unspecified) | i | i | ? | i | i | i
Cc1ccc(-n2c(C)cc(C(=O)CSc3n[nH]c(N)n3)c2C)cc1 | i | ? | 3.29µM | ? | i | i
O=C1NC(Cc2ccc(O)cc2)c2nc3cc(Cl)ccc3c(=O)n2-c2cc(Cl)ccc21 (stereo unspecified) | i | 25µM | nt | nt | nt | nt
Cc1cccc(N2CCN(S(=O)(=O)c3ccc4oc(=O)c5ncn(C)c5c4c3)CC2C)c1 (stereo unspecified) | nt | nt | nt | nt | i | nt
CCOc1ccc(N2Cc3ccccc3C2)cc1 | i | i | 7.38µM | ? | ? | i
COc1ccc(-c2csc(N(CCCN3CCOCC3)C(=O)c3ccco3)n2)cc1 | ? | 10µM | i[5.75 µM] | ? | i | i
O=c1[nH]c(=S)n(C2CC2)c(O)c1/C=N/Nc1cccc2ccccc12 | i | i | i | i | i | i
CC(CC(=O)N1CCN(C(=O)c2ccccc2)CC1)c1ccccc1 (stereo unspecified) | i | i | i | i | i | i
O=c1cc(-c2cccc([N+](=O)[O-])c2)[nH][nH]1 | i | i | i | i | i | i
Cc1cc(C)n(CC(O)Cn2c3ccccc3c3ccccc32)n1 (stereo unspecified) | i | ? | nt | 10.4µM | i | i
COc1ccc(CNc2oc(COc3ccc(Cl)cc3)nc2C#N)cc1 | i | ? | nt | i | ? | i
COc1ccccc1C(C)NC(=O)c1ccc(C)o1 (stereo unspecified) | i | ? | 13µM | nt | i | i
O=C(/C=C/c1ccco1)NC(=S)Nc1ccccc1N1CCOCC1 | i | i | ? | 13µM | i | i
